This is a sample that favours compounds with a hit; in the whole collection about 6.5% have one here.
FMDV inh = blocks foot and mouth disease virus | FMDV antiviral cell-based qHTS | Potency, µM (doses to about 57.9 µM), without a hit: at the highest dose activity change, negative = inhibition, hits mostly inhibitors | 410,000 tested, 1.2% active; calls by dose curve; tested in HEK293T cells; also: read-out not given here; potency is read from the fitted curve at half-maximal effect; nearly all actives have a fitted effect of over 45% in size
HCMV inh = blocks human cytomegalovirus replication. HFF cells, HCMV-luciferase reporter, 72 h; hits give low values. activity change, negative = inhibition, % at 57.5 µM. 410,000 tested, 4.5% active; in the data active = activity change below about -60%; inconclusive = no clear call, values can overlap the other calls; inactive = above about -39%
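Steps: HFFs plated, 16 h 37C; compounds added; HCMV-luciferase added to MOI 1 PFU/cell; 72 h 37C; OneGlo reagent, 5 min room temperature; luminescence read, normalized to controls.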
Vaccinia Venus = vaccinia inhibition (Venus reporter) | Vaccinia virus Venus reporter expression, fluorescence | Potency, µM (series often up to 36.5 µM), for the others: at the top dose activity change, negative = inhibition, usual class: inhibitors | 330,000 tested, 0.46% active | AID 720580; calls by dose curve; tested in A549 cells; also: potency is read from the fitted curve at half-maximal effect; nearly all actives have a fitted effect of over 30% in size
Lassa entry inh = blocks Lassa virus binding to or entry into cells; Lassa virus pseudotype entry inhibition, cell reporter; Potency, µM (doses to about 37.9 µM), for the others: top-dose activity change, negative = inhibition, actives largely listed as inhibitors; 300,000 tested, 1.2% active; calls by dose curve; tested in HEK293 cells; also: potency is read from the fitted curve at half-maximal effect; nearly all actives have a fitted effect of over 50% in size
Vaccinia mCherry = vaccinia inhibition (mCherry reporter). Potency, µM (series often up to 36.5 µM), for the others: top-dose activity change, negative = inhibition, usual class: inhibitors. 310,000 tested, 0.63% active. Vaccinia virus mCherry reporter infection, fluorescence; calls by dose curve; tested in A549 cells; also: potency is read from the fitted curve at half-maximal effect; nearly all actives have a fitted effect of over 35% in size
Marburg entry inh = blocks Marburg virus binding to or entry into cells; Marburg virus pseudotyped entry inhibition, cell reporter; Potency, µM (doses to about 37.8 µM), for the others: at the highest dose activity change, negative = inhibition, usual class: inhibitors; 300,000 tested, 1.8% active; AID 540276; calls by dose curve; tested in HEK293 cells; also: potency is read from the fitted curve at half-maximal effect
* marks the source's active call; other numbers are inactive results; i = inactive; ? = inconclusive; / = no result shown; ! = repeats disagree; [ ] = dose if it differs, or a comment. % is scaled to controls: 0 for no effect and ±100 for the full control effect.

SMILES | FMDV inh | HCMV inh | Vaccinia Venus | Lassa entry inh | Vaccinia mCherry | Marburg entry inh
C[C@H](CO)N1C[C@H](C)[C@H](CN(C)C(=O)Cc2ccncc2)Oc2ncc(Br)cc2C1=O | 0% | 1 | 8.9µM* | / | ? | /
CC(Oc1ccccc1F)C(=O)Nc1ccc2ccccc2c1 (configuration not stated) | 14% | -77* | 19% | ? | ? | ?
CCn1c(/C(C#N)=C/c2ccccc2Cl)nc2ccccc21 | -17% | -73* | 8% | -12%[46.1 µM] | 8% | /
O=C(Nc1cccc(F)c1)c1cc(S(=O)(=O)NCCC2=CCCCC2)ccc1F | -2% | -72* | ? | -13% | -18% | ?
COCc1cc(CN2CCCC2)c(O)c2ncccc12 | / | -95* | ? | ? | 14µM* | 26µM*
CCOc1cc(C(=O)OCc2cc(=O)n3c(C)csc3n2)cc(OCC)c1OCC | -12% | 8 | -1% | -4%[46.1 µM] | -9% | /
CC/C(=N/Nc1cccc(C)c1)c1cnnc(SC)n1 | ? | -68* | -29% | -8% | ? | ?
CCOC(=O)/C=C(\C)Sc1cc(O)c2ccccc2c1O | 28µM* | -100* | / | / | / | /
CCOC(=O)N1C/C(=C\c2ccccc2)C(=O)/C(=C/c2ccccc2)C1 | 20µM* | -101* | ? | / | ? | /
CC[C@@H](C)[C@@H](C(=O)N1CCN(C(=O)OC(C)(C)C)CC1)n1cc(CCCCNC(=O)OC(C)(C)C)nn1 | 13µM* | -27 | -3% | / | -2% | /
CN1CCN(c2ccc(-c3cccc(NC(=O)COc4ccc(Cl)cc4Cl)c3)nn2)CC1 | ? | -26 | -5% | 4.5µM* | -21% | ?
Cc1nc(CC(=O)NCC2Cc3cc(F)cc(-c4ccc(F)c(C)c4)c3O2)cs1 (configuration not stated) | -5% | / | -4% | / | -10% | /
CCn1c(O)c(N=Nc2ccc3ccccc3n2)c2ccccc21 | 32% | 0 | / | / | / | /
CN(c1ccccc1)c1nc(N2CCCC2)nc(-n2ccnc2)n1 | ? | -20 | ? | ? | -16% | -25%[46.1 µM]
Cc1ccc(NC(=O)c2nnn(CC(=O)Nc3ccc(C)c(Cl)c3)c2N)c(C)c1 | 21% | -1 | -10% | 14%[46.1 µM] | i | /
Cc1cccc(-n2c(SCC(=O)Nc3ccccc3Cl)nc3n[nH]c(C)c3c2=N)c1 | ? | -62* | -26% | -1%[46.1 µM] | -21% | /
Cc1nc2cccnc2n1-c1cccc(C(=O)N2CCN(c3cccc(Cl)c3)CC2)c1 | 25µM* | 0 | -28% | ? | ? | /
O=C(NCCN1Cc2ccccc2OC(c2ccccc2F)C1)c1cncs1 (configuration not stated) | -4% | / | 2% | / | -17% | /
Cc1ccc(CNC(=O)C2CC3Cn4c(nc5cc6ccccc6cc54)C3N2C)o1 (configuration not stated) | -16% | -101* | -15% | / | i | /
Cc1ccc(NC(=O)c2ccc3c(=O)n4c(nc3c2)CCCCC4)nc1 | -9% | -8 | -8% | -22% | -7% | -2%
NC(=S)Nc1ccc(Cl)c(Cl)c1 | 7% | -60* | / | / | / | /
COc1cc(OC)c(C=CC(=O)c2ccccc2O)c(OC)c1 | 41% | -64* | ? | 17% | ? | ?
Cc1nn(-c2ccc(N3CCCC3)nn2)c(C)c1CCC(=O)N1CCN(c2ccccc2)CC1 | -21% | ? | -11% | -7%[46.1 µM] | -8% | /
CC(C)(C)NC(=O)/C(=C/c1ccco1)c1ccccc1 | -21% | 29 | 9% | 11% | i | -5%
CN1CCN(C(c2ccc(F)cc2)c2sc3nc(-c4ccco4)nn3c2O)CC1 (configuration not stated) | -19% | 4 | 0% | ? | -5% | /
SMILES | FMDV inh | HCMV inh | Vaccinia Venus | Lassa entry inh | Vaccinia mCherry | Marburg entry inh
O=C(CNCC(=O)Nc1ccc(F)c(F)c1F)Nc1ccc(F)c(F)c1F | -4% | -83* | / | / | / | /
CCOC(=O)N1CCN(Cc2ccc(O)c3ncccc23)CC1 | -13% | -31 | ? | ? | ? | ?
O=C(Nc1sc2c(c1C(=O)O)CCCC2)c1cccs1 | 14% | 26 | / | ? | / | 9.2µM*
Cc1ccc2c(c1)/C(=N/OS(=O)(=O)c1ccccc1)CCS2 | -3% | 43 | / | 14% | / | 5%
O=C(CSc1nnc(CNC(=O)C23CC4CC(CC(C4)C2)C3)n1-c1ccc(F)cc1)Nc1ccc(F)cc1 | 0% | -20 | -25% | -18% | -9% | ?
N#Cc1ccccc1Cn1c(=O)n(CCCC(=O)NCc2ccccc2Cl)c(=O)c2ccccc21 | ? | 26 | ? | -1%[46.1 µM] | ? | ?
CCOC1=C2[C@H](c3ccc(CC)cc3)N(S(=O)(=O)c3ccc(C)cc3)C[C@H]2C(C#N)(C#N)C(C#N)(C#N)C1 | 35µM* | -74* | 3% | / | i | /
O=C(c1ccc(F)cc1)C1CCN(CCCn2c(=O)[nH]c3ccccc32)CC1 | / | -33 | / | / | / | /
Cc1ccc(C(=O)NCC(=O)OCc2cc(=O)n3c(C)csc3n2)cc1 | 13% | -1 | -2% | 11%[46.1 µM] | 3% | /
Cc1ccc(N(Cc2cc(=O)[nH]c3ccccc23)C(=O)CCl)c(C)c1 | 35µM* | -97* | ? | ? | ? | ?
Clc1ccccc1NC1=NCCCS1 | 9% | ? | -3% | 2% | -22% | 2%[46.1 µM]
CC1CCN(Cc2c(C(=O)N/N=C/c3cc(Cl)ccc3O)nnn2-c2nonc2N)CC1 | -15% | -100* | ? | ? | 5µM* | 3.5µM*
Cc1cc(C)cc(NC(=O)/C=C/c2ccc([N+](=O)[O-])s2)c1 | -28% | -92* | -6% | -16% | -30% | -20%
CCc1nn(C(CC)C(=O)NCc2ccc(OC)c(OC)c2)c(=O)c2cc3oc(C)cc3n12 (configuration not stated) | -18% | -17 | -21% | 0%[46.1 µM] | -26% | 1%[46.1 µM]
COc1cccc(-c2cc(NC=O)c3ncc(-c4ccc(OC)c(OC)c4)n3c2)c1 | -27% | 221 | ? | / | ? | /
CC(=O)N1c2ccc(S(=O)(=O)N3CCC(C(=O)Nc4cc(C)ccn4)CC3)cc2CC1C (configuration not stated) | ? | -69* | / | / | / | /
NC(=O)c1cc2c3ccccc3ccn2c1-c1ccccc1 | 29% | -99* | / | / | / | /
NS(=O)(=O)c1ccccc1 | -2% | -17 | 2% | 18% | i | -3%
CN(c1ccc(F)cc1)S(=O)(=O)N1CCCC(C(=O)NCc2ccccc2Cl)C1 (configuration not stated) | -9% | -40 | -5% | ? | -12% | /
Nc1nc(N)c2nc(CNc3ccc(C(=O)N[C@H](CCC(=O)O)C(=O)O)cc3)cnc2n1 | / | / | / | / | / | 18%
COc1ccc2ncc(S(=O)(=O)c3ccccc3)c(N3CCN(c4ccccc4)CC3)c2c1 | ? | -68* | -16% | ? | -29% | ?
CCc1ccc(N(C(=O)c2snc(C(N)=O)c2N)C(C(=O)NC2CCCC2)c2ccco2)cc1 (configuration not stated) | 5% | ? | -16% | ? | -18% | 7.9µM*
O=C(NCCc1csc(-c2ccc(C(F)(F)F)cc2)n1)c1ccc(F)c(F)c1 | 20µM* | -63* | -12% | -26%[46.1 µM] | -16% | /

Screens from PubChem BioAssay.
